In PubChem BioAssay:
Activity calls are given as the source filed them. Unless noted, no rule for the calls is given here.

What was measured:
[1] = A549 cell viability effects, profiling panel, calcein-AM fluorescence, 48 h, basal (AID 1162); conditions: higher = more signal; also: test concentration not given here
[2] = adipocyte viability effects, profiling panel, cell-based, 3T3-L1 adipocytes, calcein-AM fluorescence, 48 h, basal (AID 1163); conditions: 3T3-L1 adipocytes viability, higher = more signal; also: test concentration not given here
[3] = HepG2 cell viability effects, profiling panel, calcein-AM fluorescence, 48 h, basal (AID 1164); conditions: higher = more signal; also: test concentration not given here
[4] = MM1S cell viability effects, profiling panel, calcein-AM fluorescence, 48 h, basal (AID 1165); conditions: higher = more signal;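 also: viability of MM1S multiple myeloma cells under basal unstimulated conditions; test concentration not given here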
[5] = basal RPMI8226 viability, no added stimulus, profiling panel, cell-based, calcein-AM fluorescence, 48 h, PK04 Diversity Set (AID 1166); conditions: RPMI8226 myeloma viability, higher = more signal;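 also: cells grown under basal conditions without added stimulus; test concentration not given here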
[6] = basal HepG2 mitochondrial membrane potential changes, profiling panel, cell-based, JC-1 fluorescence, 24 h, 100 nL compound (AID 1167); conditions: higher = more signal; also: test concentration not given here
[7] = basal 3T3-L1 adipocyte mitochondrial potential changes, profiling panel, cell-based, JC-1 fluorescence, 3T3-L1 adipocytes, 24 h, 100 nL compound (AID 1168); conditions: JC-1 mitochondrial fluorescence, higher = more signal, called active from +8 up or from −8 down; also: test concentration not given here
[8] = basal RPMI8226 mitochondrial membrane potential changes, profiling panel, cell-based, JC-1 fluorescence, 24 h, 100 nL compound (AID 1169); conditions: RPMI8226 myeloma, JC-1 mitochondrial potential fluorescence, higher = more signal; also: test concentration not given here
[9] = basal MM1S mitochondrial membrane potential changes, profiling panel, cell-based, JC-1 fluorescence, 24 h, 100 nL compound (AID 1170); conditions: higher = more signal; also: test concentration not given here
[10] = A549 lung cancer cell viability effects, profiling panel, resazurin fluorescence, 24 h, PK04 Diversity Set (AID 1171); conditions: higher = more signal, called active from +8 up or from −8 down; also: test concentration not given here
[11] = HepG2 liver cancer cell viability effects, profiling panel, resazurin fluorescence, 24 h, PK04 Diversity Set (AID 1172); conditions: higher = more signal; also: test concentration not given here
[12] = basal S. cerevisiae growth modulation, no modifier, primary screen, OD600, strain BY4716, 24 h, basal condition (AID 1173); conditions: OD600, 24 h, higher = more signal, called active from +8 up or from −8 down
[13] = MM1S myeloma cell viability, profiling panel, resazurin fluorescence, basal, 24 h, PK04 Diversity Set (AID 1174); conditions: higher = more signal, called active from +8 up or from −8 down;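 also: MM1S multiple myeloma cell line; test concentration not given here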
[14] = molecular target: Dihydroorotate dehydrogenase (quinone), mitochondrial (Plasmodium falciparum (isolate 3D7)) (UniProt Q08210); test: PfDHODH enzyme inhibitors, primary screen, biochemical, C-terminal His tag, absorbance 600 nm (AID 1175); conditions: DCIP absorbance 600 nm, higher = more signal, called active from +8 up or from −8 down;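 also: recombinant parasite enzyme with a five histidine tag at its C terminus; test concentration not given here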
[15] = P. aeruginosa biofilm formation inhibitors, primary screen, strain PAO1, LB-PBS medium, absorbance 600 nm (AID 1176); also: test concentration not given here; conditions: P. aeruginosa PAO1 growth/biofilm, A600, 12 h; higher = more signal
[16] = S. cerevisiae RM11-1a growth modifiers, primary screen, strain RM11-1a, OD600, basal, 24 h (AID 1177); conditions: OD600, 24 h, higher = more signal, called active from +8 up or from −8 down;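 also: cultures grown under basal conditions with no added stressor; test concentration not given here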
[17] = E. coli acrAB mutant growth effects, primary screen, E. coli filamentation inducers, strain DRC39, OD650, 24 h (AID 1178); conditions: higher = more signal, called active from +8 up or from −8 down;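 also: growth measured as culture turbidity by optical density at 650 nm; test concentration not given here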
[18] = E. coli acrAB mutant growth effects, primary screen, E. coli filamentation inducers, strain DRC39, OD650, 48 h (AID 1179);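 also: screen aims at cell division blockers that make cells filament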; conditions: E. coli DRC39 delta-acrAB growth, higher = more signal, called active from +8 up or from −8 down
[19] = RPMI8226 myeloma cell viability, profiling panel, resazurin fluorescence, basal, 24 h, PK04 Diversity Set (AID 1180); conditions: higher = more signal;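 also: RPMI8826 multiple myeloma cell line at 5000 cells per well; test concentration not given here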
[20] = molecular target: E3 ubiquitin-protein ligase XIAP (Homo sapiens) (UniProt P98170); test: XIAP binders, primary screen, biophysical, small-molecule microarray, fluorescence 635 nm (AID 1181); conditions: small-molecule microarray binding, higher = more signal;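 also: score merges 667 nm emission and signal to noise over triplicate slides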
Chain of E3 ubiquitin-protein ligase XIAP (Homo sapiens) (P98170 whole entry, looked up): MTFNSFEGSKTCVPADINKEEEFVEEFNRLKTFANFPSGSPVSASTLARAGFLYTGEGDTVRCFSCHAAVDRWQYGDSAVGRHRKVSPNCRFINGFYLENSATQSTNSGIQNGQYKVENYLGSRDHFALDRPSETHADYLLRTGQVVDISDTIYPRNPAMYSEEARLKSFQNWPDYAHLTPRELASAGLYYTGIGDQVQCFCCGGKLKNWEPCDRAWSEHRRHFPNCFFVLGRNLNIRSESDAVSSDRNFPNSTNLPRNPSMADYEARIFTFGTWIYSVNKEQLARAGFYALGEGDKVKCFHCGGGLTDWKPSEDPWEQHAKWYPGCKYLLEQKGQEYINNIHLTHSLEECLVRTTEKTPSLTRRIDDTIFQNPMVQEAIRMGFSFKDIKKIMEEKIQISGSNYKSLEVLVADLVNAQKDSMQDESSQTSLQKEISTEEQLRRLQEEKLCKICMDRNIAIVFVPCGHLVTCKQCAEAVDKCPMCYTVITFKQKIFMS

Chain of Dihydroorotate dehydrogenase (quinone), mitochondrial (Plasmodium falciparum (isolate 3D7)) (Q08210 whole entry, looked up): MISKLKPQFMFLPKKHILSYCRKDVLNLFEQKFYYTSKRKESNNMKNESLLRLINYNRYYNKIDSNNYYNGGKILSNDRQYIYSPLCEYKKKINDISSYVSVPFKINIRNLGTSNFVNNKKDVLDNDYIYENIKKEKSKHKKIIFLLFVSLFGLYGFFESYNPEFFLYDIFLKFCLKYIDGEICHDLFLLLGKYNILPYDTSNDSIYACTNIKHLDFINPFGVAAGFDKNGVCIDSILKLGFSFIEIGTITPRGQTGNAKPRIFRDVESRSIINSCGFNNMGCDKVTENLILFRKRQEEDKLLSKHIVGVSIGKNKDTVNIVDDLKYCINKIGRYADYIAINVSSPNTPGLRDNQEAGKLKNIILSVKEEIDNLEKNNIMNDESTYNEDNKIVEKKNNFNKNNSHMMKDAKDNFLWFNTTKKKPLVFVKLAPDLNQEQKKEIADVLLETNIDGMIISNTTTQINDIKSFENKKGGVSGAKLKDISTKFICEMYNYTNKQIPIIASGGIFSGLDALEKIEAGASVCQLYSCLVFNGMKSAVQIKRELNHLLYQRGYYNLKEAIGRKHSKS

SMILES	z-score [1]	z-score [2]	z-score [3]	z-score [4]	z-score [5]	z-score [6]	z-score [7]	z-score [8]	z-score [9]	z-score [10]	z-score [11]	z-score [12]	z-score [13]	composite z-score [14]	z-score [15]	z-score [16]	z-score [17]	z-score [18]	z-score [19]	composite z-score [20]
CCCC[C@@H]1C[C@H]1[C@@H](NC(=O)c1cccnc1)c1ccc(Cl)cc1	-1.01	-1.38	-0.114	-2.05	-3.56	1.06	-0.307 (inactive)	-0.249	-1.62	1.56 (inactive)	0.562	-6.77 (inactive)	-0.731 (inactive)	0.303 (inactive)	-0.0019 (inactive)	-2.78 (inactive)	0.014 (inactive)	-0.0491 (inactive)	-0.663	-0.0948
O=C1O[C@@H](c2ccccc2)[C@@H](c2ccccc2)N2[C@@H](c3ccc(OCCO)cc3)[C@]3(C(=O)Nc4ccc(C#CCCO)cc43)[C@@H](C(=O)NC[C@H](O)c3ccccc3)[C@H]12	0.225	-0.0616	0.808	-0.301	0.407	-0.821	-1.33 (inactive)	-0.479	-0.468	-0.293 (inactive)	0.148	1.49 (inactive)	0.428 (inactive)	1.47 (inactive)	2.78 (inactive)	2.97 (inactive)	0.968 (inactive)	1 (inactive)	0.671	-0.0249
CS(=O)(=O)CCOC(=O)C1=CC(CCCO)=CC(C2CC2)N(Cc2cc3c(cc2Br)OCO3)C=C1C(=O)OCCS(C)(=O)=O (stereo not given)	1.25	0.385	0.862	-0.538	-0.246	3.31	0.262 (inactive)	-0.41	-1.37	0.796 (inactive)	0.0423	-2.22 (inactive)	-0.134 (inactive)	-1.5 (inactive)	0.118 (inactive)	0.37 (inactive)	1.17 (inactive)	0.892 (inactive)	-0.0822	0.448
CCCCC(=C=CC[C@@H](O)c1ccc(CO)o1)CCO	1.48	-0.186	0.376	-0.277	0.275	0.761	0.618 (inactive)	0.0267	0.321	1.28 (inactive)	1.15	-0.205 (inactive)	-0.438 (inactive)	-0.594 (inactive)	0.838 (inactive)	0.175 (inactive)	1.54 (inactive)	1.12 (inactive)	1.22	0.128
C=CC[C@]1(C(N)=O)COC(c2ccc(OCCCO)cc2)=N1	0.669	-0.793	0.0717	0.327	1.3	0.16	0.654 (inactive)	0.702	-0.753	0.381 (inactive)	1.4	0.412 (inactive)	-0.801 (inactive)	0.94 (inactive)	-0.814 (inactive)	0.75 (inactive)	1.12 (inactive)	1.83 (inactive)	0.679	-0.095
CCOC(=O)C[C@H]1[C@H](OC(=O)c2ccc(C(=O)c3ccccc3)cc2)[C@@H](NC(=O)c2ccccc2)c2cc(OCCCO)ccc2N1C(=O)c1ccccc1	0.223	1.05	0.496	0.358	0.17	0.601	0.00705 (inactive)	0.892	0.0929	0.254 (inactive)	-0.529	0.783 (inactive)	-0.224 (inactive)	-0.206 (inactive)	0.137 (inactive)	0.144 (inactive)	0.158 (inactive)	0.293 (inactive)	0.247	-0.0152
O=C(CS)NCCCCCNC(=O)[C@@H]1C[C@@H]2C(=O)NCC(=O)N2[C@@H]1c1cccc(OCCO)c1	0.686	0.45	0.938	0.231	0.842	1.85	-0.102 (inactive)	-0.738	-0.249	-0.696 (inactive)	-0.28	-1.01 (inactive)	0.648 (inactive)	-0.61 (inactive)	0.752 (inactive)	-2.63 (inactive)	1.95 (inactive)	2.01 (inactive)	0.847	-0.103
COC(=O)[C@]1(Cc2ccccc2)N=C(c2ccc(OCCCO)cc2)O[C@@H]1c1ccccc1N=[N+]=[N-]	-2.41	0.574	-5.44	-3.61	-3.66	-2.75	-0.223 (inactive)	-1.13	-2.9	-2.87 (inactive)	-2.66	-1.45 (inactive)	-4.47 (inactive)	1.16 (inactive)	1.69 (inactive)	0.285 (inactive)	0.2 (inactive)	-1.19 (inactive)	-7.02	0.336
COCCOC(=O)N1C(=O)[C@@]2(c3ccccc31)[C@H](C(=O)N1CCCCCCC1)[C@H]1C(=O)O[C@H](c3ccccc3)[C@H](c3ccccc3)N1[C@@H]2c1ccc(OCCO)cc1	-0.134	-0.202	-0.265	-0.88	-1.07	-0.639	-1.75 (inactive)	-0.714	-1.15	0.526 (inactive)	-0.329	1.79 (inactive)	-0.44 (inactive)	1.15 (inactive)	2.29 (inactive)	2.47 (inactive)	-0.643 (inactive)	-0.623 (inactive)	-0.281	2.5
